Data on 70 compounds can be found in PubChem BioAssay AID602420 (Johns Hopkins Ion Channel Center, 2012).

The whole screen tested about 2,300 compounds, of which about 430 (19%) were called active.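 How the source made its calls: active means remaining agonist calcium response no higher than 100% minus 3 SD of agonist-only control wells, with starting fluorescence near control levels; inactive means the rest.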 Only a sample is shown.

The target in this assay is Mas-related G-protein coupled receptor member X1 (Homo sapiens) (UniProt Q96LB2). Briefly: MrgX1 receptor antagonists, duplicate retest, confirmation, HEK293 cells, Fluo-4 calcium flux (AID 602420). To be noted: MrgX1-HEK293, BAM8-22 calcium flux, at 10 µM; hits give low values. (In general: Calcium assays in cells follow changes in intracellular calcium, usually with a dye or a luminescent sensor.)
Sequence of Mas-related G-protein coupled receptor member X1 (Homo sapiens) (Q96LB2 whole entry, looked up): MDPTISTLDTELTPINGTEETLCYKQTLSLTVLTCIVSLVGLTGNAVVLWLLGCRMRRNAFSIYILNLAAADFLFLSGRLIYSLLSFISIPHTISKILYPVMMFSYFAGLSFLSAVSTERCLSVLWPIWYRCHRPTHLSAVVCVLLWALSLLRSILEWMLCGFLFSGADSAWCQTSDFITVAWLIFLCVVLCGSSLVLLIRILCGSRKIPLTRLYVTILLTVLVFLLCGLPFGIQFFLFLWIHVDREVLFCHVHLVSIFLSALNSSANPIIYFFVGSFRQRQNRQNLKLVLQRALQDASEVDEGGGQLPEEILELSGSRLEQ
On to `O=C(Cc1nc2ccccc2[nH]c1=O)c1ccc(Cl)cc1`, for which the remaining BAM8-22 calcium response % of control (hits give low values) was 64.3% (active).

For the compound `O=C(Nc1ccc(Br)cc1F)C1CC(=O)N(C2CCCCC2)C1` (stereo not given), the remaining BAM8-22 calcium response % of control (hits give low values) entry was “inactive”.

As for `O=S(=O)(c1ccc2ccccc2c1)N1CCN(S(=O)(=O)N2CCOCC2)CC1`, the remaining BAM8-22 calcium response % of control (hits give low values) result was “inactive”.

Take `CCN(CC)c1ccc(C2C3CCCCC3(O)CCN2CC(=O)Nc2ccccc2)cc1` (stereo not given): the remaining BAM8-22 calcium response % of control (hits give low values) result was “inactive”.

As for `CCNC(=O)c1c(O)c2cccc3c2n(c1=O)CC3`, the remaining BAM8-22 calcium response % of control (hits give low values) result is “inactive”.

On to `Cc1ccc(Nc2nc(-c3ccc(O)cc3O)cs2)nc1`, for which the remaining BAM8-22 calcium response % of control (hits give low values) was 82.3% (active).

On to `Cc1ccc2nc(-c3ccc(NC(=O)CN(C)S(=O)(=O)c4ccccc4)cc3)sc2c1`, for which the remaining BAM8-22 calcium response % of control (hits give low values) result is “inactive”.

On to `O=C(CN1CCN(c2ccc(Cl)cc2)CC1)N1CCCC1`, for which the remaining BAM8-22 calcium response % of control (hits give low values) entry is “inactive”.

For the compound `FC(F)Oc1ccc(NC(=S)NCc2ccco2)cc1Cl`, the remaining BAM8-22 calcium response % of control (hits give low values) entry is “inactive”.

As to `C(=N\n1cnnc1)/c1cccnc1`, the remaining BAM8-22 calcium response % of control (hits give low values) result was “inactive”.

In the case of `COc1ccc(S(=O)(=O)N2CCN(C(=O)NC3CCCCC3)CC2)cc1`, the remaining BAM8-22 calcium response % of control (hits give low values) entry is “inactive”.

For `Cc1ccc2nc(-c3ccc(NC(=O)c4cccnc4)cc3)oc2c1`, the remaining BAM8-22 calcium response % of control (hits give low values) was 67.5% (active).

In the case of `O=C(CN1CCN(c2ccccn2)CC1)NC1CCCCC1`, the remaining BAM8-22 calcium response % of control (hits give low values) entry was “inactive”.

With `CCc1ccc2nc3sc(C(=O)Nc4nnc(CC)s4)c(N)c3cc2c1`, the remaining BAM8-22 calcium response % of control (hits give low values) entry was “inactive”.

With `COCc1nnc(NC(=O)c2ccc3c(c2)OCO3)s1`, the remaining BAM8-22 calcium response % of control (hits give low values) entry was “inactive”.

`COCCNC(=O)Nc1ccc2nc(-c3ccco3)c(-c3ccco3)nc2c1`: the remaining BAM8-22 calcium response % of control (hits give low values) result was “inactive”.

In the case of `Cc1nn(-c2ccccc2)c(C)c1NC(=O)COc1ccc(Cl)cc1Cl`, the remaining BAM8-22 calcium response % of control (hits give low values) result was “inactive”.

`Cc1ccc(-c2nn(C(C)(C)C)c3ncnc(N)c23)cc1`: the remaining BAM8-22 calcium response % of control (hits give low values) entry is “inactive”.

For `Cc1ccc(CS(=O)(=O)c2ncc(Cl)c(C(=O)Nc3nnc(C)s3)n2)cc1`, the remaining BAM8-22 calcium response % of control (hits give low values) was 81.2% (active).

Take `Cc1nccn1CCC1CCCCN1C(=O)CCc1nnc(-c2ccsc2)o1` (stereo not given): the remaining BAM8-22 calcium response % of control (hits give low values) entry is “inactive”.

Regarding `CCOC(=O)c1c(NC(=O)CSc2cn(CC)c3ccccc23)sc2c1CCC2`, the remaining BAM8-22 calcium response % of control (hits give low values) was 85% (active).

Consider `Cc1cc(C)cc(NC(=S)NCCc2c[nH]c3ccccc23)c1`, for which the remaining BAM8-22 calcium response % of control (hits give low values) result is “inactive”.

Consider `CCOC(=O)c1c(C)[nH]c(=S)c(C#N)c1-c1ccccc1`, for which the remaining BAM8-22 calcium response % of control (hits give low values) entry was “inactive”.

As to `COC(=O)c1c(NC(=O)c2c(Cl)cnn2C)sc(C)c1C`, the remaining BAM8-22 calcium response % of control (hits give low values) result is “inactive”.

In the case of `CCOc1cc(-c2conc2N)cc(OCC)c1OCC`, the remaining BAM8-22 calcium response % of control (hits give low values) result was “inactive”.

On to `COCCCNC(=O)C1CCN(c2ccc(N3CCOCC3)nn2)CC1`, for which the remaining BAM8-22 calcium response % of control (hits give low values) entry is “inactive”.

`O=C(Nc1ccccc1Cl)N1CCN(c2ccc3nncn3n2)CC1`: the remaining BAM8-22 calcium response % of control (hits give low values) entry is “inactive”.

Take `COc1cccc(CNC(=O)C2CCN(S(=O)(=O)c3cccc4cccnc34)CC2)c1`: the remaining BAM8-22 calcium response % of control (hits give low values) result is “inactive”.

With `S=C(NCc1ccc(Cl)cc1)NC12CC3CC(CC(C3)C1)C2`, the remaining BAM8-22 calcium response % of control (hits give low values) was 68.5% (active).

Take `FC(F)(F)c1cc(-c2cccs2)nc(NCc2ccco2)n1`: the remaining BAM8-22 calcium response % of control (hits give low values) entry is “inactive”.

As for `O=C(COc1ccc(Cl)cc1)NC(=S)Nc1ccccc1N1CCOCC1`, the remaining BAM8-22 calcium response % of control (hits give low values) result was “inactive”.

Regarding `Cc1ccc(C(=O)COC(=O)CCN2C(=O)C3C4CC(C(Br)C4Br)C3C2=O)cc1` (stereo not given), the remaining BAM8-22 calcium response % of control (hits give low values) result is “inactive”.

`CC(C)(C)n1c(=O)[nH]c2c(c1=O)CCC2`: the remaining BAM8-22 calcium response % of control (hits give low values) result was “inactive”.

With `COc1cc2c(cc1O)C(SC)=NC(C)(C)C2`, the remaining BAM8-22 calcium response % of control (hits give low values) was 85.2% (active).

As for `COc1ccc(C(=O)NC2CCCc3c2cnn3-c2cccc(C)c2C)c(OC)n1` (stereo not given), the remaining BAM8-22 calcium response % of control (hits give low values) is 28.5% (active).

Regarding `COCC(C)NC(=O)c1ccc(Cl)c(Cl)c1` (stereo not given), the remaining BAM8-22 calcium response % of control (hits give low values) result was “inactive”.

Consider `CCOC(=O)C1=C(O)CSC1=Nc1cccc(Cl)c1`, for which the remaining BAM8-22 calcium response % of control (hits give low values) result is “inactive”.

`CCc1nnc(NC(=O)CSc2nc3c(c(=O)n2-c2ccccc2OC)SCC3)s1`: the remaining BAM8-22 calcium response % of control (hits give low values) result was “inactive”.

Regarding `CCOC(=O)Cc1csc(SCc2cc(=O)oc3cc(O)ccc23)n1`, the remaining BAM8-22 calcium response % of control (hits give low values) was 85.3% (active).

Take `Cc1cc(C)n(CCNC(=O)CC2C(=O)NCCN2Cc2ccc(C)o2)n1` (stereo not given): the remaining BAM8-22 calcium response % of control (hits give low values) result was “inactive”.

As for `Cc1cc(Br)ccc1NC(=O)c1cnc(N2CCN(c3ccccn3)CC2)c2ccccc12`, the remaining BAM8-22 calcium response % of control (hits give low values) is 72.4% (active).

`Clc1ccc(C=NC23CN4CN(CN(C4)C2)C3)cc1`: the remaining BAM8-22 calcium response % of control (hits give low values) result is “inactive”.

Take `CC(=O)N(C)c1ccc(NC(=O)C(F)(F)F)cc1`: the remaining BAM8-22 calcium response % of control (hits give low values) entry is “inactive”.

As to `Clc1ccc(-c2nc3ccccn3c2CN2CCSCC2)cc1`, the remaining BAM8-22 calcium response % of control (hits give low values) result is “inactive”.

As to `C=CCSc1nc(Cc2ccc(Cl)cc2)nc2ccccc12`, the remaining BAM8-22 calcium response % of control (hits give low values) result is “inactive”.

Consider `Cc1cccn2c(=O)c(/C=C3\SC(=S)N(CC(C)C)C3=O)c(NCCCOC(C)C)nc12`, for which the remaining BAM8-22 calcium response % of control (hits give low values) is 63.8% (active).

As to `CN1C(CC(=O)Nc2ccc(Br)cc2)c2ccccc2CC1(C)C` (stereo not given), the remaining BAM8-22 calcium response % of control (hits give low values) result is “inactive”.

`CCOC(=O)C1=C(O)/C(=C/c2cc(C)n(-c3ccccc3)c2C)N=C1C`: the remaining BAM8-22 calcium response % of control (hits give low values) entry was “inactive”.

With `CCc1cc2c(SCC(=O)Nc3ncc(Cl)c(C)c3Cl)ncnc2s1`, the remaining BAM8-22 calcium response % of control (hits give low values) result is “inactive”.

In the case of `C=CCOc1cccc(C2C(C(=O)c3ccc(C)o3)=C(O)C(=O)N2c2nnc(C)s2)c1` (stereo not given), the remaining BAM8-22 calcium response % of control (hits give low values) was 63.9% (active).

Consider `Cc1nn(-c2ccccc2)c2c1C(c1ccc(F)cc1)C(C#N)=C(N)O2` (stereo not given), for which the remaining BAM8-22 calcium response % of control (hits give low values) entry was “inactive”.

Turning to `O=C1CCCN1CCCNC(=S)Nc1ccc(F)c(Cl)c1`, the remaining BAM8-22 calcium response % of control (hits give low values) was 67.5% (active).

Consider `CCOC(=O)c1cn(Cc2cccc(C)c2)nn1`, for which the remaining BAM8-22 calcium response % of control (hits give low values) result is “inactive”.

`O=c1cc(CSc2ccccn2)nc(N2CCN(c3ccccc3)CC2)[nH]1`: the remaining BAM8-22 calcium response % of control (hits give low values) entry is “inactive”.

For the compound `CC(=O)Nc1ccc(OC(=O)COc2ccc(Br)cc2)cc1`, the remaining BAM8-22 calcium response % of control (hits give low values) result was “inactive”.

With `CCSc1nsc(NC(=O)Nc2cccc(C(C)=O)c2)n1`, the remaining BAM8-22 calcium response % of control (hits give low values) result was “inactive”.

Regarding `COc1ccc(C(=O)Nc2c(N)nc(SCC(=O)N3CCC(C)CC3)[nH]c2=O)cc1OC`, the remaining BAM8-22 calcium response % of control (hits give low values) is 83.1% (active).

With `Cc1ccc(C(C(=O)NC2CCCCC2)N(C(=O)c2csnn2)C2CC2)o1` (stereo not given), the remaining BAM8-22 calcium response % of control (hits give low values) result is “inactive”.

Consider `CC(C)NC(=S)Nc1cccc2cnccc12`, for which the remaining BAM8-22 calcium response % of control (hits give low values) was 82.2% (active).

As to `CN(c1cccc(NC(=O)Nc2ccc(Cl)cc2)c1)S(C)(=O)=O`, the remaining BAM8-22 calcium response % of control (hits give low values) was 44.9% (active).

For the compound `Cc1ccc(Cc2cnc(N)s2)o1`, the remaining BAM8-22 calcium response % of control (hits give low values) entry was “inactive”.

For the compound `Cc1ccc2cc(/C=N/Nc3ccc(C(=O)O)cc3)c(Cl)nc2c1`, the remaining BAM8-22 calcium response % of control (hits give low values) was 37.2% (active).

`CCOC1CCCCC1NS(=O)(=O)c1ccc(Cl)cc1` (stereo not given): the remaining BAM8-22 calcium response % of control (hits give low values) entry was “inactive”.

In the case of `O=C1CCCc2c1nc(-c1cccc(Cl)c1)n2O`, the remaining BAM8-22 calcium response % of control (hits give low values) result is “inactive”.

Consider `Cc1cccc(-n2c(Cc3cc(=O)[nH]c(=O)[nH]3)nnc2SC(C)C)c1`, for which the remaining BAM8-22 calcium response % of control (hits give low values) result was “inactive”.

Take `CC(C)OCCCNc1ncnc2c1[nH]c1ccc(F)cc12`: the remaining BAM8-22 calcium response % of control (hits give low values) entry is “inactive”.

For the compound `O=C(Cn1c(-c2cncs2)nc2ccccc21)NC1CCCC1`, the remaining BAM8-22 calcium response % of control (hits give low values) entry is “inactive”.

With `CN(CC(=O)Nc1ccccc1Cl)C(=O)COc1cccc2c1OC(C)(C)C2`, the remaining BAM8-22 calcium response % of control (hits give low values) result is “inactive”.

In the case of `CCS(=O)(=O)c1ccc2c(c1)N(S(=O)(=O)c1ccccc1)CC(C(=O)O)O2` (stereo not given), the remaining BAM8-22 calcium response % of control (hits give low values) entry is “inactive”.

With `Cc1cc(=O)oc2cc(NC(=O)C3CC(=O)N(Cc4ccccc4)C3)ccc12` (stereo not given), the remaining BAM8-22 calcium response % of control (hits give low values) result is “inactive”.
